SW480 rereplic: inducers of DNA re-replication in SW480 colon cancer cells; 340,000 compounds, 1.8% hits; SW480 DNA re-replication, Hoechst DNA content imaging, 48 h; Potency, µM (titrated, usually from 46.1 µM), for the others: top-dose re-replication activation, usual class: activators; also: % of control where 0% means no effect; nearly all actives have a fitted effect of over 55% in size
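Treated cells incubate 48 hr (37 C, 5% CO2), are stained 40 min with Hoechst, and nuclear fluorescence is enumerated; a rise in nuclei with high DNA signal marks re-replication.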
VP16 counter: counter-screen for ROR gamma inhibitors: Gal4-VP16 reporter; 310,000 compounds, 3.5% hits; Drosophila S2 Gal4-VP16 UAS-luciferase, luminescence, 20 h; AID 2546; Potency, µM (top dose mostly 53.6 µM), for inactives: at the highest dose activity, negative = inhibition, actives largely listed as inhibitors;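 also: Gal4-VP16 expression switched on by copper sulfate through the metallothionein promoter; % is scaled to controls: 0 for no effect and ±100 for the full control effect; nearly all actives have a fitted effect of over 50% in size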
RORgamma inh: inhibitors of mouse ROR gamma transcriptional activity. P51450. Drosophila S2 Gal4-RORgamma UAS-luciferase reporter, 20 h. Potency, µM (titrated, usually from 53.6 µM), without a hit: at the highest dose activity change, negative = inhibition, usual class: inhibitors. 310,000 compounds, 5.4% hits; also: % is scaled to controls: 0 for no effect and ±100 for the full control effect; nearly all actives have a fitted effect of over 60% in size
Target sequence (P51450 whole entry, looked up, the tested form may be a part): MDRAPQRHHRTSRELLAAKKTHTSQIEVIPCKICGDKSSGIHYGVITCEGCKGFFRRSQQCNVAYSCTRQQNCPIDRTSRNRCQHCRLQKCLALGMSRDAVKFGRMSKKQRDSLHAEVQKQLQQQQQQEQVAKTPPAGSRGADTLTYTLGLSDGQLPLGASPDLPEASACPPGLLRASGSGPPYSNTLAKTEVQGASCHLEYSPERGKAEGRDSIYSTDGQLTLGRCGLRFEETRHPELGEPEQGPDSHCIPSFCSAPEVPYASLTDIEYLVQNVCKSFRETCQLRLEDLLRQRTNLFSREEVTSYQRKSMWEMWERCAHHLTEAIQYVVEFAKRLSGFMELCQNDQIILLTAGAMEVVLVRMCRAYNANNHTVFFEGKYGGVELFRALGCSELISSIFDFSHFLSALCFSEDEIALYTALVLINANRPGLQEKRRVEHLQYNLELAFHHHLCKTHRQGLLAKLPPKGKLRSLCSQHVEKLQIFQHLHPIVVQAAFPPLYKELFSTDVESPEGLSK
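Drosophila Schneider cells stably carrying a metallothionein-driven Gal4 DBD–ROR gamma fusion and a UAS-Photinus luciferase reporter were exposed to compound for 1 hr, then induced with copper sulfate (700 uM final) for 20 hr at ambient temperature before luminescence reading.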
MCF10A rereplic: DNA re-replication induction in MCF 10a cells; MCF 10A DNA re-replication, Hoechst nuclear intensity, 48 h; Potency, µM (top dose mostly 46.1 µM), for inactives: at the top dose activity, positive = re-replication, usual class: activators; 350,000 compounds, 2.9% hits; also: % of control where 0% means no effect; nearly all actives have a fitted effect of over 50% in size
KB-V1 cytotox: kills drug-selected multidrug resistant KB-V1 cells. Potency, µM (series often up to 46.1 µM), actives largely listed as cytotoxic. AID 1347076. 400,000 compounds, 3.4% hits. KB-V1 MDR cells viability, CellTiter-Glo, 72 h; also: % is scaled to controls: 0 for no effect and ±100 for the full control effect; nearly all actives have a fitted effect of over 60% in size
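qHTS viability screen in drug-selected KB-V1 MDR cells: 72 h compound treatment at 37 degrees C, ATP luminescence end point.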
KB-3-1 tox: KB-3-1 parental cell cytotoxicity; KB-3-1 viability, CellTiter-Glo ATP luminescence, 72 h; Potency, µM (titrated, usually from 46.1 µM), actives largely listed as cytotoxic; 400,000 compounds, 1.4% hits; AID 1347075; also: % is scaled to controls: 0 for no effect and ±100 for the full control effect; nearly all actives have a fitted effect of over 60% in size
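Cytotoxicity in the drug-sensitive parental line KB-3-1 was scored as loss of CellTiter-Glo luminescence following 72 h incubation with compound. Values come from curve fitting of normalized concentration-response data.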
An asterisk follows results filed as active; ! = not confirmed by another sample; [ ] = remark or other dose. A selection: hits, their analogues and other compounds. The true share with any hit is near 10%. Calls follow the shape of the dose curve; as a rule, active = well fitted curve in the direction sought with a large enough effect; inconclusive = small, poorly fitted or top-dose-only effect, or another doubt; inactive = no such curve, though single readings can be large; an effect the other way counts as inactive or inconclusive. Potency is read from the fitted curve at half-maximal effect.

`O=C(COc1ccc(F)cc1Br)Nc1ccccc1N1CCCC1` gave KB-V1 cytotox inactive and KB-3-1 tox inactive.
COc1ccc(-c2nc(CN3CCN(c4cc(C)nc(C)c4)CC3)c(C)o2)c2ccccc12 was read as SW480 rereplic inconclusive, VP16 counter -2%, RORgamma inh 2%, MCF10A rereplic 16µM*, KB-V1 cytotox inactive and KB-3-1 tox inconclusive.
O=C(NC(=S)N1CCN(c2ccc([N+](=O)[O-])cc2)CC1)c1ccccc1Cl was read as SW480 rereplic 4%, VP16 counter 1.4µM*, RORgamma inh 0.45µM*, MCF10A rereplic 2%, KB-V1 cytotox inactive and KB-3-1 tox inactive.
For CC(=O)C[n+]1cccc2cc(Cl)ccc21 the results were KB-V1 cytotox inactive and KB-3-1 tox inactive.
For CC(=O)C1=C(OC(=O)C(C)C)c2ccccc2S(=O)(=O)N1Cc1ccccc1 the results were KB-V1 cytotox inactive and KB-3-1 tox inactive.
Cc1ccccc1NS(=O)(=O)c1ccc(S(=O)(=O)N2CCCC2)cc1 was read as KB-V1 cytotox inactive and KB-3-1 tox inactive.
Screening O=C1CCCCC2CCCCN12 (centres undefined) returned VP16 counter 11%[96.6 µM] and RORgamma inh 26%[96.6 µM].
CCOC(=O)N=Nc1c(O)n(CC(=O)OC)c2ccccc12 was read as SW480 rereplic 0%, VP16 counter 4%, RORgamma inh 3%, MCF10A rereplic 18%, KB-V1 cytotox inactive and KB-3-1 tox inactive.
Screening CCOc1ccc(NC(=O)CSc2ccc(-c3sc(-c4ccccc4)nc3C)nn2)cc1 returned KB-V1 cytotox inactive and KB-3-1 tox inactive.
O=S(=O)(c1cccc2nsnc12)N1CCCC1 was read as SW480 rereplic -3%, VP16 counter -13%, RORgamma inh 2%, MCF10A rereplic 13%, KB-V1 cytotox inactive and KB-3-1 tox inactive.
For N/C(=N\N=C\c1ccc(O)c(O)c1)c1nonc1N the results were SW480 rereplic -13%, VP16 counter inconclusive, RORgamma inh 10µM*, MCF10A rereplic -2%, KB-V1 cytotox inactive and KB-3-1 tox inactive.
For COc1ccc(CN2CCN(C(=O)c3ccc(S(=O)(=O)N4CCCCCC4)cc3)CC2)cc1F the results were SW480 rereplic 0%, MCF10A rereplic 11%, KB-V1 cytotox inconclusive and KB-3-1 tox 23µM*.
COc1ccccc1N1CCN(C(=O)C2CCCN(S(=O)(=O)c3ccc4c(c3)oc(=O)n4C)C2)CC1 (centres undefined) was read as SW480 rereplic -5%, VP16 counter inconclusive, RORgamma inh 15%, MCF10A rereplic 21%, KB-V1 cytotox inconclusive and KB-3-1 tox 10µM*!.
For OCC(CO)(CO)N=Cc1cc(Br)ccc1O the results were SW480 rereplic 2%, VP16 counter -4%, RORgamma inh -24%, MCF10A rereplic 3%, KB-V1 cytotox inactive and KB-3-1 tox inactive.
For O=C1NC(=Nc2ccccc2)S/C1=C\c1ccccc1 the results were SW480 rereplic 5%, VP16 counter -6%, RORgamma inh inconclusive, MCF10A rereplic 8%, KB-V1 cytotox inactive and KB-3-1 tox inconclusive.
O=Cc1ccc(OCc2nnc(-c3ccccc3Br)o2)cc1 was read as SW480 rereplic -22%, VP16 counter -15%, RORgamma inh -8%, MCF10A rereplic -8%, KB-V1 cytotox inactive and KB-3-1 tox inactive.
Screening Cc1cc(Cl)cc2sc(=S)[nH]c12 returned SW480 rereplic 18%, MCF10A rereplic inconclusive, KB-V1 cytotox inactive and KB-3-1 tox inactive.
`COc1ccc(S(=O)(=O)N(CC(=O)O)c2ccccn2)cc1` gave SW480 rereplic 0%, VP16 counter -24%, RORgamma inh 4%, MCF10A rereplic 1%, KB-V1 cytotox inactive and KB-3-1 tox inactive.
CC1CC(=O)N(CC(=O)Nc2ccc(OC(F)(F)F)cc2)c2ccccc2S1 (centres undefined) was read as KB-V1 cytotox inconclusive and KB-3-1 tox inactive.
For COc1ccc(/C=N/N2C(=O)CSC2=S)cc1 the results were SW480 rereplic -2%, VP16 counter 3%, RORgamma inh 16µM*, MCF10A rereplic -5%, KB-V1 cytotox inactive and KB-3-1 tox inactive.
For Cn1nnc2c(NCc3ccco3)ncnc21 the results were KB-V1 cytotox inactive and KB-3-1 tox inactive.
`O=C(c1cccn2c(=O)c3ccc(Cl)cc3nc12)N1CCN(Cc2ccc3c(c2)OCO3)CC1` gave SW480 rereplic 16µM*, VP16 counter -8%, RORgamma inh -4%, MCF10A rereplic 16µM*, KB-V1 cytotox inactive and KB-3-1 tox inactive.
COc1ccc(CNC(=O)Cn2c(-c3ccccc3)cc(C(C)=O)c2C)cc1OC was read as KB-V1 cytotox inconclusive and KB-3-1 tox inactive.
O=C(NCCc1ccccc1)c1ccc(CSc2nc3ccncc3n2Cc2ccccc2)cc1 was read as KB-V1 cytotox inactive and KB-3-1 tox inactive.
Screening O=C(CCl)Nc1c(C(=O)Nc2ccc3c(c2)OCCO3)oc2ccccc12 returned SW480 rereplic inconclusive, VP16 counter inconclusive, RORgamma inh 0%, MCF10A rereplic 7.3µM*, KB-V1 cytotox inconclusive and KB-3-1 tox inconclusive.
Screening O=C(Nc1nnc(-c2ccccc2Cl)o1)c1nc2ccccc2s1 returned SW480 rereplic 3%, VP16 counter inconclusive, RORgamma inh 1.1µM*, MCF10A rereplic inconclusive, KB-V1 cytotox inconclusive and KB-3-1 tox inconclusive.
Cc1ncoc1C(=O)NC1CCCc2c1cnn2-c1ccc(C(C)(C)C)cc1 (centres undefined) was read as SW480 rereplic 13%, MCF10A rereplic 3%, KB-V1 cytotox inactive and KB-3-1 tox 18µM*.
Cc1ccc2c(C)nc(SC(C(=O)c3ccccc3)c3ccccc3)nc2c1 (centres undefined) was read as VP16 counter 20µM*, RORgamma inh inconclusive, MCF10A rereplic inconclusive, KB-V1 cytotox inconclusive and KB-3-1 tox inactive.

From PubChem BioAssay
